Data from PubChem BioAssay AID1159580 (chemical genetic matrix, 2015).
The whole screen tested about 5,500 compounds, of which about 2,000 (36%) were called active. Roughly 18% stayed inconclusive and do not appear here. Cut-off read from the data, not from the text of the source: active = normalized growth mostly below about 0.91 (no sharp cut-off); inconclusive = no clear call, values can overlap the other calls; inactive = mostly above about 0.92. Some of the results follow.

Test: chemical genetic growth profiling, strain panel (AID 1159580);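 note: tested at 20 µM; growth read once vehicle control cultures reached saturation at 30 °C; 1 = growth at the plate median or of vehicle wells; lower values mean less growth of the strain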
Conditions: growth OD

Measured: normalized growth

Cc1onc(-c2ccccc2)c1-c1ccc(S(N)(=O)=O)cc1
inactive: S. cerevisiae deletion strains, locus YJR043C, strain POL32, active compounds read low 0.993 | S. cerevisiae deletion strains, locus YJR075W, strain HOC1, active compounds read low 1 | S. cerevisiae deletion strains, locus YKL009W, strain mrt4, active compounds read low 0.993 | S. cerevisiae deletion strains, locus YKL068W, active compounds read low 1 | S. cerevisiae deletion strains, locus YKL085W, strain MDH1 (second series), active compounds read low 0.996 | S. cerevisiae deletion strains, locus YKL085W, strain MDH1, active compounds read low 0.996 | S. cerevisiae deletion strains, locus YKL160W, strain elf1, active compounds read low 1 | S. cerevisiae deletion strains, locus YKL190W, strain CNB1, active compounds read low 1.01 | S. cerevisiae deletion strains, locus YKR001C, strain vps1, active compounds read low 0.991 | S. cerevisiae deletion strains, locus YKR026C, strain gcn3, active compounds read low 0.987 | S. cerevisiae deletion strains, locus YKR091W, strain srl3, active compounds read low 0.999 | S. cerevisiae deletion strains, locus YLL001W, strain dnm1, active compounds read low 0.994 | S. cerevisiae deletion strains, locus YLL026W, active compounds read low 0.999 | S. cerevisiae deletion strains, locus YLL041C, strain sdh2, active compounds read low 1 | S. cerevisiae deletion strains, locus YLR027C, strain aat2, active compounds read low 1.01 | S. cerevisiae deletion strains, locus YLR039C, strain RIC1, active compounds read low 1 | S. cerevisiae deletion strains, locus YLR058C, strain SHM2, active compounds read low 1.01 | S. cerevisiae deletion strains, locus YLR102C, strain apc9, active compounds read low 0.998 | S. cerevisiae deletion strains, locus YLR221C, strain rsa3, active compounds read low 0.995 | S. cerevisiae deletion strains, locus YLR258W, strain gsy2, active compounds read low 1.01 | S. cerevisiae deletion strains, locus YLR262C, strain YPT6 (second series), active compounds read low 1.01 | S. cerevisiae deletion strains, locus YLR262C, strain YPT6, active compounds read low 0.986 | S. cerevisiae deletion strains, locus YLR268W, strain sec22, active compounds read low 0.99 | S. cerevisiae deletion strains, locus YLR320W, strain mms22, active compounds read low 1 | S. cerevisiae deletion strains, locus YLR330W, strain CHS5, active compounds read low 1.01 | S. cerevisiae deletion strains, locus YLR342W, strain FKS1 (second series), active compounds read low 1 | S. cerevisiae deletion strains, locus YLR342W, strain FKS1, active compounds read low 1 | S. cerevisiae deletion strains, locus YLR357W, strain rsc2, active compounds read low 1.03 | S. cerevisiae deletion strains, locus YLR370C, strain arc18, active compounds read low 0.999 | S. cerevisiae deletion strains, locus YLR371W, strain rom2, active compounds read low 0.998 | S. cerevisiae deletion strains, locus YLR384C, strain iki3, active compounds read low 1.01 | S. cerevisiae deletion strains, locus YLR418C, strain cdc73, active compounds read low 0.963 | S. cerevisiae deletion strains, locus YML016C, strain PPZ1, active compounds read low 1 | S. cerevisiae deletion strains, locus YML032C, strain rad52, active compounds read low 0.996 | S. cerevisiae deletion strains, locus YML120C, strain ndi1, active compounds read low 0.992 | S. cerevisiae deletion strains, locus YML124C, strain tub3, active compounds read low 0.996 | S. cerevisiae deletion strains, locus YMR058W, strain fet3, active compounds read low 1 | S. cerevisiae deletion strains, locus YMR078C, strain ctf18, active compounds read low 1 | S. cerevisiae deletion strains, locus YMR125W, strain sto1, active compounds read low 0.988 | S. cerevisiae deletion strains, locus YMR129W, active compounds read low 0.967 | S. cerevisiae deletion strains, locus YMR205C, strain PFK2, active compounds read low 1 | S. cerevisiae deletion strains, locus YMR223W, strain ubp8, active compounds read low 0.997 | S. cerevisiae deletion strains, locus YMR231W, strain pep5, active compounds read low 1 | S. cerevisiae deletion strains, locus YMR263W, strain SAP30, active compounds read low 1 | S. cerevisiae deletion strains, locus YMR307W, strain GAS1, active compounds read low 0.977 | S. cerevisiae deletion strains, locus YNL067W, strain RPL9B, active compounds read low 1 | S. cerevisiae deletion strains, locus YNL071W, strain lat1, active compounds read low 1.01 | S. cerevisiae deletion strains, locus YNL128W, strain TEP1, active compounds read low 1.01 | S. cerevisiae deletion strains, locus YNL153C, strain GIM3, active compounds read low 1 | S. cerevisiae deletion strains, locus YNL209W, strain ssb2, active compounds read low 0.994 | S. cerevisiae deletion strains, locus YNL233W, strain BNI4, active compounds read low 1.01 | S. cerevisiae deletion strains, locus YNL248C, strain rpa49, active compounds read low 1 | S. cerevisiae deletion strains, locus YNL250W, strain rad50, active compounds read low 0.991 | S. cerevisiae deletion strains, locus YNL271C, strain bni1, active compounds read low 1.01 | S. cerevisiae deletion strains, locus YNL298W, strain CLA4, active compounds read low 0.989 | S. cerevisiae deletion strains, locus YNL307C, strain MCK1, active compounds read low 0.998 | S. cerevisiae deletion strains, locus YNL322C, strain KRE1 (second series), active compounds read low 1.02 | S. cerevisiae deletion strains, locus YNL322C, strain KRE1, active compounds read low 1.01 | S. cerevisiae deletion strains, locus YNR049C, strain mso1, active compounds read low 1 | S. cerevisiae deletion strains, locus YNR052C, strain pop2, active compounds read low 1 | S. cerevisiae deletion strains, locus YOL006C, strain TOP1, active compounds read low 0.992 | S. cerevisiae deletion strains, locus YOL012C, strain htz1 0.783 | S. cerevisiae deletion strains, locus YOL147C, strain pex11, active compounds read low 0.997 | S. cerevisiae deletion strains, locus YOR001W, strain rrp6, active compounds read low 1 | S. cerevisiae deletion strains, locus YOR061W, strain CKA2, active compounds read low 0.998 | S. cerevisiae deletion strains, locus YOR069W, strain VPS5, active compounds read low 1 | S. cerevisiae deletion strains, locus YOR070C, strain gyp1, active compounds read low 0.993 | S. cerevisiae deletion strains, locus YOR080W, strain dia2, active compounds read low 0.998 | S. cerevisiae deletion strains, locus YOR083W, strain WHI5, active compounds read low 0.997 | S. cerevisiae deletion strains, locus YOR106W, strain vam3, active compounds read low 1.01 | S. cerevisiae deletion strains, locus YOR136W, strain idh2, active compounds read low 0.992 | S. cerevisiae deletion strains, locus YOR144C, strain elg1, active compounds read low 1 | S. cerevisiae deletion strains, locus YOR184W, strain ser1, active compounds read low 0.992 | S. cerevisiae deletion strains, locus YOR265W, strain rbl2, active compounds read low 1 | S. cerevisiae deletion strains, locus YOR270C, strain vph1, active compounds read low 1.01 | S. cerevisiae deletion strains, locus YOR290C, strain snf2, active compounds read low 1.01 | S. cerevisiae deletion strains, locus YOR316C, strain cot1, active compounds read low 0.991 | S. cerevisiae deletion strains, locus YPL051W, strain arl3, active compounds read low 1.01 | S. cerevisiae deletion strains, locus YPL055C, strain LGE1, active compounds read low 1.01 | S. cerevisiae deletion strains, locus YPL078C, strain atp4, active compounds read low 0.996 | S. cerevisiae deletion strains, locus YPL106C, strain sse1, active compounds read low 0.984 | S. cerevisiae deletion strains, locus YPL240C, strain hsp82, active compounds read low 0.991 | S. cerevisiae deletion strains, locus YPL241C, strain CIN2, active compounds read low 1 | S. cerevisiae deletion strains, locus YPR119W, strain clb2, active compounds read low 1 | S. cerevisiae deletion strains, locus YPR141C, strain kar3, active compounds read low 0.996 | S. cerevisiae deletion strains, locus YPR163C, strain tif3, active compounds read low 0.991 | S. cerevisiae deletion strains, locus YPR167C, strain met16, active compounds read low 0.995 | S. cerevisiae deletion strains, strain wtn01, active compounds read low 0.985 | S. cerevisiae strains, strain wild type, active compounds read low 0.999
